Measurements from PubChem BioAssay AID1671202 (University of Kansas High Throughput Screening Laboratory, 2021).
Values joined by “and” are separate entries in the source; they are usually repeats but may differ in a detail not shown here. Identical values can stand only once. About 6,900 (3.6%) of roughly 190,000 compounds were called active. Cut-off read from the data, not from the text of the source: active = inhibition above about 50%; inactive = the rest. The full list was thinned out, with actives kept by preference.

The compounds below were run against Huntingtin (Homo sapiens) (UniProt P42858) (assay: mutant huntingtin-calmodulin interaction inhibitors – biochemical, AlphaScreen, primary screen (AID 1671202;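 note: 0% = both proteins with DMSO and 100% = one protein alone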)). Settings: AlphaScreen His-mHTT/GST-CaM binding, luminescence; at 15 µM, hits give high values.
Huntingtin (Homo sapiens), sequence (P42858 whole entry, looked up, stated change not applied): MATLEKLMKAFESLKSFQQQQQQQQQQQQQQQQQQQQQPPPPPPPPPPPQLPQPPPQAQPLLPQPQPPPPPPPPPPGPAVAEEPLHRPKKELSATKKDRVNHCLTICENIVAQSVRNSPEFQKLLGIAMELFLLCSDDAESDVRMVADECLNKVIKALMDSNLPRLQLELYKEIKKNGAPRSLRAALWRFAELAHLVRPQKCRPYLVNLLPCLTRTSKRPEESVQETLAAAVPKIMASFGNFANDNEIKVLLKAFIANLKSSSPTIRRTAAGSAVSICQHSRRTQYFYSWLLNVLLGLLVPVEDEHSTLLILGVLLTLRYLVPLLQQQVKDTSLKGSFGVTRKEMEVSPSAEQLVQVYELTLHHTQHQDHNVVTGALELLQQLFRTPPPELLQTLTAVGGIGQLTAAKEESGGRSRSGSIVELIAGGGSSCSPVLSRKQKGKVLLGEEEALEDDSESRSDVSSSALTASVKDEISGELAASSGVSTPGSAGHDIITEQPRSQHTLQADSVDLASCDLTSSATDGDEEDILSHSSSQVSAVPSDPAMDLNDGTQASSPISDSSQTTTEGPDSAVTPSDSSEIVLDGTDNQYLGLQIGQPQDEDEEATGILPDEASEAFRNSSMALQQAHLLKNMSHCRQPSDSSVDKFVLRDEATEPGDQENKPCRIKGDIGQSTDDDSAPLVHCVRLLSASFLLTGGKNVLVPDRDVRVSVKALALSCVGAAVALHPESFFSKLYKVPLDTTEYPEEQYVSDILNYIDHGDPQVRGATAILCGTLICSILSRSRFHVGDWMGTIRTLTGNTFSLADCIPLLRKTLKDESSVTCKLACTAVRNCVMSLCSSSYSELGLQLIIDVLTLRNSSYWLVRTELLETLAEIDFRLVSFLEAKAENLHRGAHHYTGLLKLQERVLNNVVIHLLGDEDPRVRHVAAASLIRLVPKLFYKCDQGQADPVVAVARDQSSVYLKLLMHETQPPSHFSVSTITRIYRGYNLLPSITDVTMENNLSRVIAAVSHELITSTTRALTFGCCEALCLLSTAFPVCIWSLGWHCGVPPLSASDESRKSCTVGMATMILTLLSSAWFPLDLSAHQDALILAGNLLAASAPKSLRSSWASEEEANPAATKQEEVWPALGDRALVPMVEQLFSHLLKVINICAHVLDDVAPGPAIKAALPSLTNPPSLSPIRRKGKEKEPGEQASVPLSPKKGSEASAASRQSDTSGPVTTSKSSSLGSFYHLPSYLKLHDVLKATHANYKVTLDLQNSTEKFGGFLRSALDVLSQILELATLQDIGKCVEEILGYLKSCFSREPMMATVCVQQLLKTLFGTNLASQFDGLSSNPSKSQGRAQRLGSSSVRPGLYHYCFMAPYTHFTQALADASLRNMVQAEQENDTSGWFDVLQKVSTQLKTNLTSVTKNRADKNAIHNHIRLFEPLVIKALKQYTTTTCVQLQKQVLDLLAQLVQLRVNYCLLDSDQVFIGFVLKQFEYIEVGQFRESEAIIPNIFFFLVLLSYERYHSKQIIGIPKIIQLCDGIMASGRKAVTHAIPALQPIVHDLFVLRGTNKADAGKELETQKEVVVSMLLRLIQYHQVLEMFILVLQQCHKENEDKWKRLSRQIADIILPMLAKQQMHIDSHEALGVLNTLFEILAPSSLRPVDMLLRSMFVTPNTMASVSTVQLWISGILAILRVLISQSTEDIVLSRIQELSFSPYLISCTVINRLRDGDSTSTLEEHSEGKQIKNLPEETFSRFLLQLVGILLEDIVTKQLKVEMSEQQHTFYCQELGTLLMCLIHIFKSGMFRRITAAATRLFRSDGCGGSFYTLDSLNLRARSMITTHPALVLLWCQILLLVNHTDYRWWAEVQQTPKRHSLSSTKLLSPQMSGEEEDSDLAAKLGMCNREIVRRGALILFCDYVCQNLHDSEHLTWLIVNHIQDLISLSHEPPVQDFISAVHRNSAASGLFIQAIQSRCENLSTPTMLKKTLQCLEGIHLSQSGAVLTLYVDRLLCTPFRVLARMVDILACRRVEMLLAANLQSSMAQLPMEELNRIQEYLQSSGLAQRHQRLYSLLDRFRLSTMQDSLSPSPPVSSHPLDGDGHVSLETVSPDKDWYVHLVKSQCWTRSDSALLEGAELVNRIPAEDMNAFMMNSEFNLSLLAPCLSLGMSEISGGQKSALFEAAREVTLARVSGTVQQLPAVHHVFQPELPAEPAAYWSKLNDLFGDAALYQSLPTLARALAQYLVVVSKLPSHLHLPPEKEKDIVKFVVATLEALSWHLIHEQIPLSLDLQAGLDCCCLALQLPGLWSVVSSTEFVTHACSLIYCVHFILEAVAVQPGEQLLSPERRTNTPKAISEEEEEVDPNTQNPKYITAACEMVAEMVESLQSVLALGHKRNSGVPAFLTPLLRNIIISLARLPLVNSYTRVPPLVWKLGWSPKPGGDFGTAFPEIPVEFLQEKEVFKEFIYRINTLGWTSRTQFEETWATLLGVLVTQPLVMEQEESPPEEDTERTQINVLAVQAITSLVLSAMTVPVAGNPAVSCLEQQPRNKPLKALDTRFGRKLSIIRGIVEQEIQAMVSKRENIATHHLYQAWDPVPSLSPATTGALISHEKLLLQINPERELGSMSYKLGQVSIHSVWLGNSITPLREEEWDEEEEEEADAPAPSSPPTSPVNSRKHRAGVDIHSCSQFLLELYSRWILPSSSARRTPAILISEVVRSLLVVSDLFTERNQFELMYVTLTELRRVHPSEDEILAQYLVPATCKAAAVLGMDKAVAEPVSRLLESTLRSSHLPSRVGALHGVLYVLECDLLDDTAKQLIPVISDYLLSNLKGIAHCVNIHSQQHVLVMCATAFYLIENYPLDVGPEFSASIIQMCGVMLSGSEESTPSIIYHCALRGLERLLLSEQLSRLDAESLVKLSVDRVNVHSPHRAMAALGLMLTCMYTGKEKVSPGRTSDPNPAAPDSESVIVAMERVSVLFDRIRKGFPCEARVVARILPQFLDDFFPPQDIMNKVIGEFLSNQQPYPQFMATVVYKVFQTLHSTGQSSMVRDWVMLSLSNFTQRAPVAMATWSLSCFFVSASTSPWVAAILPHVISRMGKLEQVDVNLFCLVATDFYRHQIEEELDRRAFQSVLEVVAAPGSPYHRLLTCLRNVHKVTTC

Row | SMILES | inhibition
1 | C=C(C)CN(CC)Cc1cccc(OC)c1OC | -4.5% (inactive)
2 | CC(=O)c1cccc(NC(=O)C2CCN(S(=O)(=O)c3ccc(Br)cc3)CC2)c1 | -1.7% (inactive)
3 | Nc1ncnc(NCc2cccc(Cl)c2)c1[N+](=O)[O-] | 3% (inactive)
4 | CCOc1cc(CNC(=O)C2CCN(c3nnc4ccccn34)CC2)ccc1OC | 2.75% (inactive)
5 | CCn1cc2c3c(cccc31)CN(C(=O)c1ccc(OC)cc1)CC2 | 44.1% (inactive)
6 | C#CCOc1ccc(/C=C2\NC(=O)N(CC(=O)Nc3cccc(C)c3)C2=O)cc1OC | 3% (inactive)
7 | N#CC1=C(N)N2CCN3C(N)=C(C#N)C1(c1ccccc1)C23c1ccccc1 (centres undefined) | 21% (inactive)
8 | O=c1[nH]c2c(c(=O)[nH]1)C(c1cc([N+](=O)[O-])ccc1N1CCOCC1)O2 (centres undefined) | 3% (inactive)
9 | O=C1OC(c2ccccc2)=C/C1=C/c1cccn1-c1cccc([N+](=O)[O-])c1 | 77% (active)
10 | COc1ccc(OC)c(NC(=O)NS(=O)(=O)c2ccc(C)cc2)c1 | 14.2% (inactive)
11 | CC(C)C[C@@H](COc1ccccc1)N1CCN(CC(C)C)CCC1=O | 5.6% (inactive)
12 | Cc1cc(Cl)ccc1NC(=O)C(C)N(c1ccccc1)S(C)(=O)=O (centres undefined) | -1.9% (inactive)
13 | CN(C)c1ccc(-c2ccc3nc(C(=O)N4CCCC4)cn3c2)cc1 | 97.2% (active)
14 | COc1cc(CN2CCC(O)CC2)ccc1OCc1ccccc1 | -5.7% (inactive)
15 | CN(Cc1ccccc1F)c1cc2c(c3c1ccn3C)C1CCC2O1 (centres undefined) | 75.9% (active)
16 | CCC(C)NC(=O)c1cc2nc(-c3ccc(Cl)cc3)cc(C(F)(F)F)n2n1 (centres undefined) | -6% (inactive)
17 | Cc1ccc2c(c1)C(=O)NC1(CCN(C(=O)C3CCC3)CC1)N2 | 3.5% (inactive)
18 | CCCC(=O)N1CCc2c(c(C(=O)NCc3cccc(C)c3)nn2C)C1 | 35.7% (inactive)
19 | Cc1ccccc1CNC(=O)C1(C)CCCN(C(=O)c2cccc(Cl)c2)C1 (centres undefined) | 19.4% (inactive)
20 | COc1ccc(C=C2Oc3c(ccc(OC(=O)N4CCOCC4)c3C)C2=O)cc1OC | 1.6% (inactive)
21 | Cc1nc2c(C(=O)NC3CCCC3)cnn2c(C)c1Cc1cccc(Cl)c1 | 79% (active)
22 | CCOC(=O)c1sc(NC(=O)CN2C(=O)c3ccccc3C2=O)c(SC#N)c1C | 0.3% (inactive)
23 | O=C(CSc1nc(CC(=O)NCc2cccs2)cc(=O)[nH]1)NCc1ccco1 | 100% (active)
24 | O=C1CCCC2=C1C(c1cccc([N+](=O)[O-])c1)C1C(=O)c3ccccc3C1=N2 (centres undefined) | 10% (inactive)

Row | SMILES | inhibition
25 | CN(C)CCn1c2c(c(SCC(=O)Nc3ccccc3C(F)(F)F)nc1=O)CCC2 | 0% (inactive)
26 | CN(C)c1ccc(CN2CCc3nc(N4CCN(c5ccccc5F)CC4)ncc3C2)cc1 | 39.9% (inactive)
27 | O=S(=O)(NCCc1ccc(F)cc1)c1ccc(F)cc1 | -3.6% (inactive)
28 | O=C(NCc1ccco1)Nc1c[nH]c2ccccc12 | 3% (inactive)
29 | COc1cc(CN2CCN(Cc3cc(OC)c(OC)cc3OC)CC2)cc(OC)c1 | 7.3% (inactive)
30 | COc1cc(C(c2cc3c(cc2O)OCO3)N2CCCC2)cc(OC)c1OC (centres undefined) | 81.6% (active)
31 | Cc1ccc(C(=O)N2CCCC(COc3ccc(C(=O)N4CCOCC4)cc3)C2)cc1 (centres undefined) | 5.35% (inactive)
32 | O=C(Cc1csc(NC(=O)c2ncccn2)n1)Nc1cccc2nsnc12 | 99.8% (active)
33 | CC(=O)N1CCc2cc(N3CC(C(=O)Nc4cccc(F)c4)CC3=O)ccc21 (centres undefined) | 90.3% (active)
34 | Cc1ccsc1C1N(c2ccc(Cl)c(Cl)c2)C(=O)C2CCCN21 (centres undefined) | 96.1% (active)
35 | O=C(COc1ccccc1)Nc1nc2ccccc2s1 | -8.3% (inactive)
36 | Cc1ccc(C)c(N2CCN(C(=O)c3cc4ccncc4n3C)CC2)c1 | 48.1% (inactive)
37 | Cc1ccc(S(=O)(=O)NCC2CCN(C(=O)Oc3ccccc3)CC2)s1 | -6.7% (inactive)
38 | CC(C)(C)CC(=O)N1CCN(c2nc(CN3CCCCCC3)cs2)CC1 | -9.3% (inactive)
39 | COc1ccc(C2=NOC(C(=O)N3CCN(c4ccccc4)CC3)C2)cc1 (centres undefined) | -6.03% (inactive)
40 | COc1cc(NC(=O)c2ccccc2OC)c(OC)cc1Cl | 9% (inactive)
41 | O=C(c1ccc(-c2ccsc2)nc1)N1CCCCCC1 | -6.2% (inactive)
42 | Cc1ccnc(NC(c2ccc(O)cc2)c2ccc3ccc(C)nc3c2O)c1 (centres undefined) | 98% (active)
43 | COc1ccc(N2CCN(CC(O)COC3CC4CCC3(C)C4(C)C)CC2)cc1 (centres undefined) | 64.3% (active)
44 | CCN(CCCNC(=O)C1CC(=O)N(C2CCCCCCC2)C1)c1cccc(C)c1 (centres undefined) | 53% (active)
45 | Cn1c(C2CCN(C(=O)Cc3ccccc3)C2)nc2ccncc21 (centres undefined) | -1.65% (inactive)
46 | COc1ccc([N+](=O)[O-])cc1NC(=O)c1ccc(C)c(Br)c1 | 8.5% (inactive)
47 | COc1cccc(-c2noc(C3CCCN3C(=O)Nc3ccc4c(c3)OCCO4)n2)c1 (centres undefined) | 13.9% (inactive)
48 | O=C(Nc1cccc(F)c1)N1CCC(N2CCN(Cc3ccc(F)cc3)C2=O)CC1 | 13% (inactive)

Row | SMILES | inhibition
49 | O=C(c1ccc(F)cc1)N1CCC(c2nc(-c3ccccc3)n[nH]2)CC1 | 12.2% (inactive)
50 | O=C1OC(/C=C/c2cccc(Cl)c2Cl)=NC/1=C\c1coc2ccccc2c1=O | 6% (inactive)
51 | Cc1cccc(CN2Cc3cccc4c3[C@H](C=CC4)CC2=S)c1 | 3.5% (inactive)
52 | CC(C)CCNC(=O)C1CC(=O)N(CCc2c[nH]c3ccc(Cl)cc23)C1 (centres undefined) | 25.8% (inactive)
53 | Nc1nc(SCC(=O)N2CCCCC2)nc2sc3c(c12)CCCC3 | 35% (inactive)
54 | NC(=O)c1ccc2[nH]c3c(c2c1)CCCC3 | 12.3% (inactive)
55 | COc1cc(Nc2ncc3c(n2)CCN(Cc2cc(OC)ccc2OC)C3)cc(OC)c1 | 76.3% (active)
56 | CCCCN(CC)C(=O)c1c[nH]c2ccc(S(=O)(=O)Nc3ccccc3F)cc2c1=O | 14% (inactive)
57 | N#Cc1ccc(C(=O)NCc2[nH]nc3ccccc23)cc1 | 64.3% (active)
58 | COc1cc2c(cc1OC)C(C(=O)O)C(c1cccc([N+](=O)[O-])c1)N(C)C2=O (centres undefined) | 0% (inactive)
59 | N#Cc1cccc(CN2CCC(=O)N([C@H](CO)c3ccccc3)CC2)c1 | 0.1% (inactive)
60 | CCn1nnc2c(N3CCN(C(=O)Nc4ccccc4C(F)(F)F)CC3)ncnc21 | -3.4% (inactive)
61 | Cc1cccc(-n2nc3c(c2NC(=O)C2CC2)CSC3)c1C | 8% (inactive)
62 | CC(=O)Nc1cc2nn(-c3ccc(Cl)cc3)nc2cc1C | 0.6% (inactive) and -5% (inactive)
63 | Cn1nccc1C(=O)N1CCCC(c2n[nH]c(C3CC3)n2)C1 (centres undefined) | 5.54% (inactive)
64 | CC(=O)Nc1cccc(N=Cc2ccc(Cl)cc2Cl)c1 | -2% (inactive)
65 | O=C1NC(c2cccc([N+](=O)[O-])c2)C(=C(O)c2ccc(Br)cc2)C1=O (centres undefined) | 7.7% (inactive)
66 | COc1ccc(C(=O)N2CCC(c3nc(C(=O)N4CCSCC4)c(C)o3)CC2)cc1F | 5.94% (inactive)
67 | CCc1ccc(S(=O)(=O)N=C2C=C(Nc3ccc(OC)cc3)C(=O)c3ccccc32)cc1 | 91% (active)
68 | CNCC(=O)N1N=C(c2cccn2C)CC1c1ccccc1 (centres undefined) | 8.9% (inactive)
69 | COc1ccccc1CC(=O)N1CCCC2(C1)Nc1cccnc1NC2=NC1CCCC1 (centres undefined) | 16.8% (inactive)
70 | COc1ccc(/C=C2\C(=O)Nc3ccc(F)cc32)cc1OC | 40% (inactive)
71 | O=C(Cc1ccccc1)NC(c1ccc(Cl)cc1)c1ccc2cccnc2c1O (centres undefined) | 99% (active)
72 | COc1ccc(-n2nc3c(c2NC(=O)c2ccccc2Cl)CSC3)cc1 | 22% (inactive)

Row | SMILES | inhibition
73 | CCOc1ccc(-c2nnc(Nc3ccc(C(N)=O)cc3)c3ccccc23)cc1 | 6% (inactive)
74 | O=C(NCc1ccc2c(c1)OCO2)C1CCc2sc(C(=O)N3CCOCC3)cc2C1 (centres undefined) | -0.39% (inactive)
75 | O=C(NCc1cccnc1)c1cc(-c2ccccn2)nc2ccccc12 | 34% (inactive)
76 | O=C(CSc1ccccn1)c1ccc(Br)cc1 | -42.4% (inactive)
77 | COc1nccnc1N1CCC(N(C)C(=O)c2ccoc2)C1 (centres undefined) | 1.67% (inactive)
78 | C[C@H]1CN(c2ccc(Br)cc2)C(=O)[C@@H]1CC(=O)Nc1ccc(Br)cc1 | 2.2% (inactive)
79 | N#C/C(=C\c1ccc(F)cc1)c1nc(-c2cc3ccccc3oc2=O)cs1 | -8% (inactive)
80 | CCN(CC)CCCNc1c(CCC#N)c(C)c(C#N)c2nc3ccccc3n12 | 4% (inactive)
81 | Cc1nn2cc(-n3cc([N+](=O)[O-])cn3)cnc2c1[N+](=O)[O-] | -2.97% (inactive)
82 | N#Cc1nc(-c2ccco2)oc1N1CCN(C(=O)c2ccccc2F)CC1 | -5.8% (inactive)
83 | Cc1noc(-c2nn(C)c3c2CN(C(=O)Nc2cccc(C(F)(F)F)c2)CC3)n1 | 28.3% (inactive)
84 | Cc1ccc(NC(=O)O[C@H]2CCC23CCCCC3)cc1 | -86.9% (inactive)
85 | CCCNC(=O)C1CCN(Cc2cn(C)c3ccc(Cl)cc23)CC1 | -7.24% (inactive)
86 | CCS(=O)(=O)NCC1CCC(C(=O)Nc2ccccc2C)CC1 (centres undefined) | -10.6% (inactive)
87 | COc1cccc2cc(C(=O)NCCn3ccnc3C)oc12 | -8.3% (inactive)
88 | CCC(NC(=O)c1ncn[nH]1)c1ccccc1 (centres undefined) | 89.5% (active)
89 | O=C1[C@H]2OC[C@H](O2)[C@@H]2[C@H]1[C@H]1C=Cc3ccccc3N1[C@@H]2C(=O)c1ccc(F)cc1 | 91.4% (active)
90 | CN(CCc1ccccn1)C(=O)C1CCCN(c2cnn(C)c(=O)c2)C1 (centres undefined) | -0.11% (inactive)
91 | COC(=O)c1ccc(Oc2coc3c4c(ccc3c2=O)OCN(c2ccc(OC)cc2OC)C4)cc1 | 54.7% (active)
92 | O=C(NCc1ccccc1F)c1cc2n(n1)CCCC2 | -5.1% (inactive)
93 | COc1ccc(NC(=O)N2CCc3[nH]cnc3C2c2ccccc2)cc1OC (centres undefined) | 3.67% (inactive)
94 | COc1ccc(N2CCN(CC(O)COC34CC5CC(CC(C5)C3)C4)CC2)cc1 (centres undefined) | 27.7% (inactive)
